# Test results from PubChem BioAssay (NCATS).
# Values without a mark were called inactive. Results filed as inconclusive are left out. Calls of active or inactive are those of the source. Unless noted, calls follow the shape of the dose curve; as a rule, active = well fitted curve in either direction with a large enough effect (not every such curve was filed as active); inconclusive = small, poorly fitted or top-dose-only effect, or another doubt; inactive = flat fitted curve, though single readings scatter.
# How the values were obtained:
# [1] = AP1 Signaling Pathway (AID 357); conditions: ME-180 AP-1-bla reporter, EGF-induced, beta-lactamase ratio, 5 h; at 17.2 µM (top of the series) unless noted; also: % is scaled to controls: 0 for no effect and ±100 for the full control effect
# Method in brief: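 ME-180 cells with beta-lactamase reporter under AP-1 response element, stimulated with EC50 EGF; compounds tested in titration series, 5 h at 37 °C. CCF4 substrate added 2.5 h at room temperature; 460/530 nm emission ratio gave %activity and AC50.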
# [2] = Stat Signaling Pathway (AID 446); conditions: ME-180 SIE beta-lactamase reporter, IL-6 stimulated, 5 h; at 17.2 µM (top of the series) unless noted;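 also: ME-180 cervical cancer cells given 40 pM IL-6 alongside compound; SIE-controlled beta-lactamase reporter measured as 460/530 nm FRET emission ratio; % is scaled to controls: 0 for no effect and ±100 for the full control effect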
# Method in brief: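 Reporter line: ME-180 cervical carcinoma, SIE-beta-lactamase. Treatment: compound with 40 pM IL-6, 5 hrs, 37 C, in low-serum OPTI-MEM with 10 mM HEPES pH 7.3. Detection: 460/530 nm fluorescence.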
# [3] = target: Glucocorticoid receptor (Homo sapiens) (UniProt P04150); test: GR-GFP Redistribution (AID 450;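 active = compounds whose dose series gives a full or clear partial fitted curve of increased nuclear translocation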; also: potency is read from the fitted curve at half-maximal effect)
# Chain of Glucocorticoid receptor (Homo sapiens) (P04150 whole entry, looked up): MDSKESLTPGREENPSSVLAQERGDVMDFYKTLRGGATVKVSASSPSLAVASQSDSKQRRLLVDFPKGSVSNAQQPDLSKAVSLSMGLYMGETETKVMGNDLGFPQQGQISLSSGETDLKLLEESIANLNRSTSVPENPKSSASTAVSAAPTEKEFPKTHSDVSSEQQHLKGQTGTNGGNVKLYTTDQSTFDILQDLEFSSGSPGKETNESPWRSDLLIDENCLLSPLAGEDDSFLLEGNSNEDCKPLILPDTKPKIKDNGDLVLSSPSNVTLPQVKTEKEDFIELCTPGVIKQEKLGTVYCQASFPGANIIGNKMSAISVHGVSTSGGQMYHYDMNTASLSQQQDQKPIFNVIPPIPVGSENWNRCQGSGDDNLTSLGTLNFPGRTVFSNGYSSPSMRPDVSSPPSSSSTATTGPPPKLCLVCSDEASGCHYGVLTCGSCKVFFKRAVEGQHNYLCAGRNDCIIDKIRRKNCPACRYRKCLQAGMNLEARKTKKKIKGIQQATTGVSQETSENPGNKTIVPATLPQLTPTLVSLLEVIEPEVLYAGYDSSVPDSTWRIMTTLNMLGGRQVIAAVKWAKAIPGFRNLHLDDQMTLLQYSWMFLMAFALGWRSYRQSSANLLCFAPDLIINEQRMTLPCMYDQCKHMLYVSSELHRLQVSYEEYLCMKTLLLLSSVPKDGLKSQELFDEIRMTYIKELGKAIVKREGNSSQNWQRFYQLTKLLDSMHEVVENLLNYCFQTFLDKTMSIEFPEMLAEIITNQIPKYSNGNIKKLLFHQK
SMILES,"activity change, negative = inhibition [1]","activity, negative = inhibition [2]",Potency [3]
CCN(CC)c1nc(-c2cccc(OC)c2O)nc2ccccc12,-20.9%,-20%,> 20.6 µM
Cc1cc(C)n(C2CCCCC2OC(=O)c2ccccc2)n1 (centres undefined),7.47%,3.83%,> 20.6 µM
C=CCOC(=O)C(C#N)c1nc2ccccc2nc1N1CCC(C(=O)OCC)CC1 (centres undefined),-17.2%,-10.4%,> 20.6 µM
CCN(CC)CCCn1c(C)cc2c(c1=O)C(c1ccc(OC)c(OC)c1OC)C(C#N)=C(N)O2 (centres undefined),6.36%,10.3%,> 20.6 µM
Cn1c(OCc2ccco2)nc2c1c(=O)n(Cc1ccc(Cl)c(Cl)c1)c(=O)n2C,-3.54%,0.615%,> 20.6 µM
Cc1nn2cnc3sc4c(c3c2nc1=O)CCCC4,10.1%,-8.12%,> 20.6 µM
CC1(C)Cc2nc3sc4c(N(CCO)CCO)ncnc4c3cc2CO1,1.68%,-5.3%,> 20.6 µM
C=CCOn1c(=O)c(-c2cc3ccccc3o2)[n+]([O-])c2ccccc21,-28.9%,-8.42%,> 20.6 µM
CC(C)Cn1nc(NC(=O)C(C)(C)C)c2cc3ccccc3nc21,-20.3%,-6.46%,> 20.6 µM
COc1ccc(Cn2c(=O)c3c(nc(NCCO)n3C)n(C)c2=O)cc1,1.13%,-24.4%,> 20.6 µM
COc1ccc(/C=N/n2cncn2)cc1CSc1ccccn1,-9.09%,10.6%,> 20.6 µM
CCC(CC)c1nc2cc(OC)c(OC)cc2c(=O)o1,-1.43%,-3.88%,> 20.6 µM
Cc1c(O)c(CN2CCCC2)cc2c1oc(=O)c1ccccc12,4.42%,-9.48%,> 20.6 µM
O=S(=O)(c1ccccc1)N1CCC(N2CCCCCC2)CC1,5.59%,4.98%,> 20.6 µM
COCCCNC(=O)c1c(N)n(/N=C/c2ccccn2)c2nc3ccccc3nc12,-25.1%,-10.3%,> 20.6 µM
O=c1cc(-c2ccco2)nc(-c2cccs2)o1,6.68%,8.1%,> 20.6 µM
CSc1nc2[nH]c3c(c2c2nnnn12)CCCC3,-20.6%,-10.8%,> 20.6 µM
COC(=O)CN(c1nc(C)c(Cl)c(OC)n1)S(=O)(=O)c1ccc(C)cc1,6.71%,3.43%,> 20.6 µM
O=C(c1ccccc1F)N1CCC(N2CCCCCC2)CC1,-3.96%,2.78%,> 20.6 µM
COC(=O)c1ccc(Oc2nc3ccccc3n3c(C)nnc23)cc1,13%,4.74%,> 20.6 µM

SMILES,"activity change, negative = inhibition [1]","activity, negative = inhibition [2]",Potency [3]
N#CC1=C(N)OC2=C(C(=O)CCC2)[C@]12C(=O)N(CC(N)=O)c1ccccc12,12%,1.02%,> 20.6 µM
COc1cc(-c2nn3c(-c4cccnc4)nnc3s2)cc(OC)c1OC,-0.374%,-7.44%,> 20.6 µM
CCOC(=O)c1ccc(N=CC2=C(O)CC(c3ccco3)CC2=O)cc1 (centres undefined),2.87%,-4%,> 20.6 µM
C[C@]12CC[C@@H]3c4ccc(O)cc4CC[C@H]3[C@@H]1CC[C@@H]2OC(=O)CCC(=O)O,-5.44%,-12.1%,> 20.6 µM
Cc1nn(C)cc1/C=N/n1nnnc1N,0.525%,-1.52%,> 20.6 µM
CCOC(=O)C1=C(CSc2nc3c(cc2C#N)CCC3)OC(N)=C(C#N)C1c1ccccc1 (centres undefined),0.107%,-16.4%,> 20.6 µM
N#Cc1c(SCC(N)=O)nsc1SCc1ccc(Cl)cc1,-15.5%,-18%,> 20.6 µM
Clc1ccc(-n2ncc3c(NCc4cccs4)ncnc32)cc1,13.8%,-14.7%,> 20.6 µM
CCOC(=O)c1[nH]c2ccc(F)cc2c1NC(=O)CCN1CCSCC1,0.77%,0.475%,> 20.6 µM
CN1CCN(CCC(=O)N2c3ccccc3Sc3ccc(Cl)cc32)CC1,12.7%,6.36%,> 20.6 µM
CCC1(C)Cc2c(sc3c2c(=O)n(C)c2nnc(SCC(=O)c4ccc(Cl)cc4)n32)CO1 (centres undefined),-5.39%,-5.38%,> 20.6 µM
CC(=O)c1cc(CN2CCCCC2)cc(OC(C)C)c1,15.3%,13.1%,> 20.6 µM
CCOC(=O)C1=C(C)NC(SCC(=O)Nc2nc(C)cs2)=C(C#N)C1c1cccs1 (centres undefined),-22.9%,-27.7%,> 20.6 µM
O=c1/c(=C\c2cccn2-c2ccccc2)sc2nc3ccccc3n12,2.64%,14.8%,> 20.6 µM
CN(CC(O)COc1ccc(OCC(O)CN(C)C2CCCCC2)cc1)C1CCCCC1 (centres undefined),11.3%,12.2%,> 20.6 µM
COC(=O)NCC12CC3CC(C1)CC(CNC(=O)OC)(C3)C2,3.64%,-1.03%,> 20.6 µM
CCCc1nc(N2CCCC2)c(C#N)c2c1CCCC2,-2.98%,10.3%,> 20.6 µM
Cc1ccc(NC(=O)CSC2=C(C#N)C(c3ccco3)C3=C(CCCC3=O)N2)cc1 (centres undefined),-26.3%,30.5%,> 20.6 µM
CCOC(=O)C1=Nc2ccccc2C1=[N+]=[N-],-19%,-23.9%,> 20.6 µM
COc1ccc(N2CCN(c3oc(COc4ccc(Cl)cc4)nc3C#N)CC2)cc1,-27.6%,11.6%,> 20.6 µM

SMILES,"activity change, negative = inhibition [1]","activity, negative = inhibition [2]",Potency [3]
Cc1ccc(SCc2c(C#N)c3ccccc3n2C)cc1,-29.6%,-15.3%,> 20.6 µM
C/C(=C\C(=O)O)CC(=O)O,-2.96%,7.83%,> 20.6 µM
Cc1ccc(S(=O)(=O)N2CCN(c3nc(C)c4c(c3C#N)CC(C)(C)OC4)CC2)cc1,1.26%,89.5% [activator] (active),> 20.6 µM
COC(=O)CN(c1nc(C)c(Br)c(OC)n1)S(=O)(=O)c1ccc(C)cc1,-6.01%,7.73%,> 20.6 µM
COc1cccc(-c2nc(NCCN3CCOCC3)c3ccccc3n2)c1O,-15.3%,6.04%,> 20.6 µM
COc1ccc(Nc2oc(-c3cccs3)nc2C#N)cc1,-23.7%,-1.34%,> 20.6 µM
Cc1ccc(/C(O)=C2/C(=O)C(=O)N(Cc3ccco3)C2c2cccs2)cc1 (centres undefined),2.29%,-12.7%,> 20.6 µM
COc1ccc(CCn2c(=N)c(C(=O)NCc3ccco3)cc3c(=O)n4ccccc4nc32)cc1,-1.64%,2.96%,> 20.6 µM
COC(=O)CC1=C(C(=O)OC)C(c2ccc3c(c2Cl)OCO3)C(C#N)=C(N)O1 (centres undefined),29.4%,14.3%,> 20.6 µM
CCCc1nc(N2CCOCC2)c(C#N)c2c1CCCC2,-22%,-12.3%,> 20.6 µM
CCCCCCOc1ccc(C(=O)n2cnc(N)n2)cc1,-12.8%,27.4%,> 20.6 µM
O=S(=O)(c1cccc(-c2csc(-c3ccccc3)n2)c1)N1CCOCC1,-13.8%,-9.15%,> 20.6 µM
Cc1cc(Cn2ccnc2)c(C)cc1Cn1ccnc1,0.168%,2%,> 20.6 µM
CCOC(=O)c1c2c(c(=S)n(-c3ccccc3)c1N)CCC2,-21.8%,-15.9%,> 20.6 µM
CC(C)Cc1nc(N2CCN(C(=O)Cc3ccccc3)CC2)c(C#N)c2c1COC(C)(C)C2,-5.38%,-23.7%,> 20.6 µM
CC1(C)Cc2c(c(N3CCOCC3)nc3sc(C#N)c(N)c23)CS1,11.7%,-14.4%,> 20.6 µM
CCC(=O)Oc1ccc(C(CC)C(CC)c2ccc(OC(=O)CC)cc2)cc1 (centres undefined),-8.93%,-3.77%,> 20.6 µM
COc1ccccc1-c1nn2c(-c3ccco3)nnc2s1,0.523%,-5.72%,> 20.6 µM
